Potency and affinity values are given separately. Values without a mark were called inactive.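 Rule for the calls: active = every repeat run showing a signal drop whose fitted half-maximal concentration is at most twice the top tested concentration; inconclusive = repeat runs disagree, or flat partial drop, or poor fit; inactive = the rest.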
experiment: general mammalian cell viability loss – activator set, cherry-pick, cytotoxicity control for miR-122 modulator project, dose response (AID 720690); conditions: HEK293T viability, CellTiter-Glo luminescence, 48 h; series mostly up to 26 µM; activity change, negative = cytotoxicity: at the top concentration;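 note: 0% = neutral control wells and -100% = MG132 cytotoxic control wells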

| SMILES | activity change, negative = cytotoxicity |
| --- | --- |
| COc1cccc(C(=O)Nc2ccc3c(c2)C(=O)N(C)[C@H]2CC[C@H](CC(=O)NCc4ccc(F)cc4)O[C@H]2CO3)c1 | -30.3% |
| CC(C)C(=O)Nc1ccc2c(c1)C(=O)N(C)[C@@H]1CC[C@@H](CC(=O)NCC3CC3)O[C@H]1CO2 | -13.5% |
| COc1cccc(CNC(=O)C[C@@H]2CC[C@@H]3[C@@H](COc4ccc(NC(C)=O)cc4C(=O)N3C)O2)c1 | -15.2% |
| C=CCNC(=S)NNC(=O)c1cccn(Cc2ccc(Cl)c(Cl)c2)c1=O | -12% |
| CC(=O)Nc1ccc(-c2cc(-c3ccc(NC(C)=O)cc3)nc(-c3ccc(NC(C)=O)cc3)n2)cc1 | 23.2% |
| CCC(=O)N1C[C@H]2[C@@H](c3ccccc31)[C@H](CO)N2Cc1cc(F)ccc1F | 12.3% |
| C[C@H](NC(=O)C[C@@H]1CC[C@H]2[C@H](COc3ccc(NS(=O)(=O)c4ccc(Cl)cc4)cc3C(=O)N2C)O1)c1ccccc1 | -12.7% |
| CCCC(=O)Nc1ccc2c(c1)C(=O)N(C)[C@@H]1CC[C@@H](CC(=O)NCC(F)(F)F)O[C@H]1CO2 | 1.75% |
| CN1C(=O)c2cc(NC(=O)c3cccs3)ccc2OC[C@H]2O[C@H](CC(=O)NCCN3CCCCC3)CC[C@H]21 | -5.42% |
| CC(=O)N1[C@H](CN(C(=O)c2ccc(F)cc2)C(C)C)[C@@H](c2ccccc2)[C@@H]1CO | -6.51% |
| O=C(NC[C@@H]1[C@H](c2ccccc2)[C@@H](CO)N1Cc1cccnc1)c1ccccn1 | 35.7% |
| CCCCC(=O)OCC(=O)c1[nH]c(C)c(C(=O)OCC)c1C | -3.31% |
| C[C@@H]1CN([C@H](C)CO)S(=O)(=O)c2ccc(C3=CCCC3)cc2O[C@@H]1CN(C)C(=O)C1CCOCC1 | 4.94% |
| CC(C)C#Cc1ccc2c(c1)O[C@H](CN(C)C(=O)Nc1ccccc1)[C@H](C)CN([C@@H](C)CO)S2(=O)=O | -13% |
| COc1ccc(-c2c(C)nn3c(N)c(-c4ccccc4)cnc23)cc1OC | 21.1% |
| CN1C(=O)c2cc(NC(=O)c3cccc(F)c3)ccc2OC[C@H]2O[C@@H](CC(=O)NC3CCC3)CC[C@H]21 | 2.97% |
| COc1cccc(-c2nc(NCCN3CCOCC3)c3ccccc3n2)c1O | -17.9% |
| CCC(=O)N1[C@H](CN(C(C)C)S(C)(=O)=O)[C@@H](c2ccccc2)[C@@H]1CO | -1.45% [at 23.5 µM] |
| c1ccc(-n2nnnc2NCCc2c[nH]c3ccccc23)cc1 | -12.3% |
| CNC(=O)C[C@H]1CC[C@@H]2[C@H](COc3ccc(NC(=O)c4ccc(OC)cc4)cc3C(=O)N2C)O1 | -9.74% |

| SMILES | activity change, negative = cytotoxicity |
| --- | --- |
| CO[C@H]1CN(C)C(=O)c2cc(NC(=O)C3CC3)ccc2OC[C@H](C)N(CCc2ccccc2)C[C@H]1C | -3.16% |
| COc1cccc(NC(=O)N(C)C[C@@H]2Oc3ncc(C#Cc4ccncc4)cc3C(=O)N([C@@H](C)CO)C[C@H]2C)c1 | -11.6% |
| CN1C(=O)c2cc(NC(=O)c3cccc(F)c3)ccc2OC[C@@H]2O[C@H](CC(=O)O)CC[C@H]21 | 9.87% |
| CCCCc1cc(=O)oc2cc(C)cc(OC(C)C(=O)O)c12 (centres undefined) | -8.47% |
| C[C@H](CO)N1C[C@H](C)[C@H](CN(C)C(=O)C2CCC2)Oc2cc(-c3ccc(C(=O)N(C)C)cc3)ccc2S1(=O)=O | 3.87% |
| CCCNC(=O)N1[C@H](CNC(=O)c2ccc(F)cc2)[C@H](c2ccccc2)[C@@H]1CO | -5.2% [at 23.5 µM] |
| CCOc1ccc(CCNC(=O)C2CCN(S(=O)(=O)N3CCC(C)CC3)CC2)cc1OCC | 23% |
| CC(=O)Nc1ccc2c(c1)C(=O)N(C)[C@H]1CC[C@H](CC(=O)NC3CCCCC3)O[C@@H]1CO2 | -5.08% |
| CC(=O)Nc1ccc(S(=O)(=O)Nc2ccc(S(=O)(=O)Nc3nc(C)cc(C)n3)cc2)cc1 | -10.1% [at 12 µM] |
| COCCNC(=O)C[C@H]1CC[C@@H]2[C@@H](COc3ccc(NS(=O)(=O)c4ccc(Cl)cc4)cc3C(=O)N2C)O1 | -14.5% |
| CNC(=O)C[C@@H]1CC[C@@H]2[C@H](COc3ccc(NC(=O)c4cccc(OC)c4)cc3C(=O)N2C)O1 | 4.45% |
| COCC(=O)N1[C@@H](CO)[C@@H]2c3ccccc3N(C(=O)C3CC3)C[C@@H]21 | 0.653% |
| Cc1cc(C(=O)Nc2ccc3c(c2)C(=O)N(C)[C@H]2CC[C@H](CC(=O)N[C@@H](C)c4ccccc4)O[C@H]2CO3)no1 | -13% |
| CCNC(=O)CCC(=O)Nc1cc(Cl)ccc1C | -23.3% |
| Cc1ccccc1NCN1C(=O)C2C3C=CC(C3)C2C1=O (centres undefined) | 3.51% |
| C[C@@H]1CN([C@@H](C)CO)C(=O)c2cc(NC(=O)NC3CCCCC3)ccc2O[C@@H]1CN(C)C(=O)Nc1ccc2c(c1)OCO2 | -8.64% |
| O=C(c1cccnc1)N1C[C@H]2[C@@H](c3ccccc31)[C@H](CO)N2C(=O)C1CCCC1 | -16.5% [at 23.5 µM] |
| C/C=C/c1ccc([C@H]2[C@@H](CO)N[C@@H]2CN(CC)C(=O)CN2CCOCC2)cc1 | -5.97% |
| C/C=C/c1ccc([C@H]2[C@@H](CNC(=O)CC)N(Cc3ccccn3)[C@H]2CO)cc1 | -11.2% |

Source: PubChem BioAssay AID720690 (Broad Institute, 2013)
